The record followed here is PubChem BioAssay AID588335 (The Scripps Research Institute Molecular Screening Center, 2011).

Structures are written as SMILES. Among all 360,000 compounds or so, about 4,500 (1.2%) were called active. The full list was thinned out, with actives kept by preference. Values without a mark were called inactive. No stated cut-off is given here; in the data, active means inhibition above about 30%; inactive means the rest.

The experiment is described as follows: inhibition of GDH and TPI enzymes – biochemical, absorbance, full deck, artefact control for M. tuberculosis FBA inhibitor project, primary screen (AID 588335).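 Further: 0% = DMSO wells and 100% = wells lacking the enzyme.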 The conditions noted are these: GDH-TPI coupled enzyme counterscreen, NADH absorbance; at 4.8 µM; hits give high values. Background: Counterscreens check selectivity or assay interference.
`Cn1c(=O)n(C)c2cc(/C=N/NC(=O)c3cccc(Br)c3)ccc21`: the inhibition – broadly, the change of the read-out against control, counted positive when it falls – is 31.9% (active). With `CCOC(=O)C=Cc1ccc(C(=O)OCC)[nH]1`, the inhibition is 46.3% (active). With `Cc1cc2c(cc1C)NC(c1ccccn1)C1=C(CC(C)(C)CC1=O)N2` (centres undefined), the inhibition was 29.6%. For the compound `CCC(=O)c1ccc(OC(=O)/C=C/c2cc(OC)c(OC)c(OC)c2)cc1`, the inhibition was 14.9%. Take `O=C(NCCCN1CCN(c2ccc(F)cc2)CC1)Nc1ccc([N+](=O)[O-])cc1`: the inhibition was 21.2%. As to `O=C(N/N=C/c1ccsc1)c1cc(O)cc(O)c1`, the inhibition is 4.09%. Regarding `CN(C)c1ccc(NC(=O)CN2C3CCCC2CC(NC(=O)c2ccccc2)C3)cc1` (centres undefined), the inhibition was -4.43%. `COc1ccccc1C(=O)N/C(=C/c1ccco1)C(=O)Nc1ccc(C(=O)O)cc1`: the inhibition is 1.49%.

In the case of `COc1ccc(/C=C(\NC(=O)c2ccccc2)C(=O)NCCN2CCOCC2)cc1OC`, the inhibition was 14.8%.

Consider `CCOC(=O)Cn1c(O)c(N=NC(=O)CNC(=O)Cc2ccccc2)c2ccccc21`, for which the inhibition was 28.8%. As for `COc1cc(C=NC2CCCCC2)ccc1O`, the figure is 32.4% (active); as for `COc1ccc(C(=O)COC(=O)c2nn(C)c(=O)c3ccccc23)c(OC)c1`, -0.9%.

Regarding `COc1ccc2[nH]c3c(c2c1)CCN1C(=O)C(CC(=O)NCc2cccc(C(F)(F)F)c2)C[C@H](C(=O)N2CCOCC2)[C@@]31C` (some centres undefined), the inhibition is -0.94%. As for `CCCCC(=O)N(C)c1c(CC)nc2c(OCc3ccc(S(C)(=O)=O)cc3)cccn12`, the inhibition was 8.04%. The value for `COc1ccc(CNC(=O)c2c(C)cc(=O)oc2C)cc1OC` was 5.96%. Consider `CCn1c(Cc2ccc(OC)cc2)nnc1SCC(=O)Nc1ccc(N2CCOCC2)cc1`, for which the inhibition is -0.78%. Take `O=C1NC(c2ccccc2)Cc2ccncc21` (centres undefined): the inhibition is 13.4%.

`Cc1ccc(C(=O)/C=C/Nc2ccc(S(=O)(=O)Nc3onc(C)c3C)cc2)cc1`: the inhibition was 21.6%. Regarding `CC(CO)(CO)NC(=O)c1ccc(=O)[nH]n1`, the inhibition is 8.64%. As for `O=C(Nc1ccc(N2CCOCC2)cc1)c1cccc2c(-c3ccc(F)c(F)c3)coc12`, the figure is 1.77%; as for `O=C(O)c1ccc(COCC(F)(F)F)cc1`, 6.06%; as for `COc1ccc(Cl)cc1C(=O)NNC(=S)NC(=O)/C=C/c1ccco1`, 5.35%. For the compound `CCOC(=O)C(CC)Sc1ncnc2c1nnn2-c1ccc(F)cc1` (centres undefined), the inhibition was 11.2%.

As for `O=c1c2sccc2nc(SCc2cc(=O)n3ccccc3n2)n1-c1ccc(Br)cc1`, the inhibition is 32.1% (active). Turning to `CCOc1ccc(NC(=O)CN(C)CC(=O)NC(C)c2ccccc2)cc1OCC` (centres undefined), the inhibition is 11%. Take `Cc1ccnc(NC(=O)c2ccc(Cl)c([N+](=O)[O-])c2)c1`: the inhibition was 8.28%. Take `CC(C)[C@H](NC(=O)c1ccccc1F)C(=O)Nc1cccc(S(=O)(=O)N2CCOCC2)c1`: the inhibition was -3.11%.

Consider `CN1C(CC(=O)Nc2ccc(Br)cc2)c2ccccc2CC1(C)C` (centres undefined), for which the inhibition was 2.84%.

For the compound `Cc1noc(NS(=O)(=O)c2ccc(NC(=O)C34CCC(CC3)C4)cc2)c1C`, the inhibition is -6.12%.

In the case of `COC(=O)Cn1c(O)c(N=NC(=O)OC)c2ccccc21`, the inhibition was 31.6% (active).

With `COC(=O)c1cc(C(=O)CSc2nc(C)cc(C)n2)ccc1O`, the inhibition was 31.6% (active).

For the compound `CCCN(C(=O)CSc1nnc(N)s1)c1c(N)n(Cc2ccccc2)c(=O)[nH]c1=O`, the inhibition is 2.63%. Consider `O=C1Nc2ccc([N+](=O)[O-])cc2C1=Nc1cccc(CO)c1`, for which the inhibition is 15.1%.

As for `Cc1ccc(/C=N/NC(=O)COc2ccccc2-c2ccccc2)cc1`, the inhibition is 5.68%.

In the case of `CC1C(=O)N2CCCc3cc(S(=O)(=O)NCc4ccc(F)cc4)cc1c32` (centres undefined), the inhibition is 6.01%. Regarding `O=C(COC(=O)CCC(=O)c1cccs1)NCc1ccco1`, the inhibition was 5.96%. Regarding `COc1cccc(C(=O)Nc2ccc3nc4n(c(=O)c3c2)CCCCC4)c1`, the inhibition was 13.4%.

On to `CC(C)=CC(=O)Nc1nnc(-c2ccc(F)cc2)s1`, for which the inhibition was 2.46%. As for `CC(C)(C)OC(=O)N/N=C/c1ccc(C(=O)O)cc1`, the figure is -4.41%; as for `O=C(CCn1c(=S)[nH]c2cc3c(cc2c1=O)OCO3)NCc1ccc(Cl)cc1`, 20.7%. Take `CCCC(=O)N1CCC(CCC(=O)NC2CC2)CC1`: the inhibition is -6.29%.

As for `O=C(Nc1sc2c(c1-c1nc3ccccc3[nH]1)CCCC2)C1CC1`, the inhibition was 12.9%. For the compound `CC1CCN(C(=O)Cn2cc(C(=O)c3ccco3)c3ccccc32)CC1`, the inhibition is 21.1%. As for `CCC(=O)Oc1cccc(C(=O)Nc2ccc(-c3nnc(-c4ccco4)o3)cc2)c1`, the figure is 35.6% (active); as for `CCn1c(NC(=O)c2ccccc2)c(-c2cccs2)c(=O)c2ccccc21`, 32% (active); as for `CN(CC1CCCO1)S(=O)(=O)c1ccc(C(=O)Nc2ccc(F)cc2)cc1` (centres undefined), 4.12%. As to `Cc1noc(C)c1CSc1nc2cc(S(=O)(=O)N3CCOCC3)ccc2o1`, the inhibition was 0%. With `CC1(C)CC(N(Cc2ccccc2)C(=O)Cc2ccccc2)CCO1` (centres undefined), the inhibition is -7.26%. The value for `Cc1cccc2nc(CNc3ccc(F)cc3)cn12` was 10.8%; that for `O=C(NC1CC1)C1=C[C@H](c2coc3ccccc3c2=O)C[C@H](OCCCCO)O1` was 1.68%. Take `COCCn1c(C)cc(C(=O)CN2c3cccc4cccc(c34)S2(=O)=O)c1C`: the inhibition was 3.51%. Turning to `COc1cc(NC(=O)CCNC(=O)Cn2ccc3ccccc3c2=O)cc(OC)c1OC`, the inhibition was -1.5%. Turning to `COc1cc(C(=O)N/C(=C\c2cn(C)c3ccccc23)C(=O)N2CCOCC2)cc(OC)c1OC`, the inhibition was 33.6% (active).

`Cc1ccccc1NC(=O)Cc1nc(COC(=O)C(C)(C)Oc2ccc(Cl)cc2)cs1`: the inhibition is -5.31%. `Cc1ccc(S(=O)(=O)Nc2nc(C)cc(N/N=C/c3ccc(O)cc3)n2)cc1`: the inhibition was 31.1% (active). As for `COc1cccc(CNC(=O)COc2cc(O)c3c(c2)OC(C)(C)CC3=O)c1`, the figure is 0%. The value for `COc1ccc(/C=N\NC(=O)c2sc(N)nc2C)cc1OC` was 40.4% (active); that for `Cc1ccc(OCCCC(=O)Nc2ccc(S(=O)(=O)Nc3cc(C)nc(C)n3)cc2)cc1` was -1.42%; that for `COc1ccc(CCNC(=O)COC(=O)c2ccc[nH]c2=O)cc1` was 7.19%.
